# UbGFP stabilizer: inhibits proteasome, raising ubiquitin-GFP reporter fluorescence | 67,000 tested, under 10 active | Ubiquitin-GFP reporter cells, proteasome inhibition, GFP fluorescence; response scale: untreated = 0%, 10 µM MG-132 = 100% | Potency, µM (top dose mostly 45.9 µM), for the others: at the highest dose activation (GFP accumulation), most hits filed as activators; active = well fitted activation curve with a large enough effect, not every such curve was filed as active; inconclusive = small, poorly fitted or top-dose-only effect, or another doubt; inactive = no such curve, though single readings can be large or run the other way; note: potency is the fitted concentration of half-maximal effect
#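 Proteasome block read as GFP accumulation: ubiquitin(G76V)-GFP U2OS cells exposed to compound (2.9 nM–46 uM) for 4 hr at 37 C. Normalization used untreated cells as 0% and 10 uM MG-132 as 100%; concentration-response curves fitted.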
# Epigenetic mod: derepresses silenced GFP locus in mouse C127i cells; Potency, µM (series often up to 46.1 µM), inactives show at the top dose GFP derepression (activation); mouse C127i GFP locus derepression, cytometry, 30 h; 68,000 compounds, 0.09% hits; note: % of control where 0% means no effect
#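 Read-out is the number of GFP-positive cells, scored as fluorescent objects 20 to 120 um wide, reflecting derepression of a silenced CMV-GFP reporter in murine C127i cells after 30 h compound exposure at 37 C.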
# Hsp90 Hop PPI: changes Hsp90-Hop TPR2A binding signal, up or down; AlphaScreen TPR2A-His6 binding biotin-Hsp90 C-terminal peptide; Potency, µM (top dose mostly 57 µM), inactives show top-dose activity change, negative = inhibition; 71,000 compounds, 0.44% hits; AID 595; active = well fitted curve in either direction with a large enough effect; inconclusive = small, poorly fitted or top-dose-only effect, or another doubt; note: potency is the fitted concentration of half-maximal effect; % is set by controls: 0 for no effect and ±100 for the full control effect
# Tau fil binding: binders of human tau filaments; P10636; recombinant tau filaments, thioflavin S fluorescence, 15 h; filaments grown with octadecylsulfate alongside compound; Potency, µM (highest dose often 57.1 µM), without a hit: at the top dose activity change, negative = inhibition; 71,000 compounds, 2% hits;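 note: potency is the fitted concentration of half-maximal effect; % is set by controls: 0 for no effect and ±100 for the full control effect; actives lower thioflavin S fluorescence by blocking filaments or displacing dye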
# Target sequence (P10636 whole entry, looked up): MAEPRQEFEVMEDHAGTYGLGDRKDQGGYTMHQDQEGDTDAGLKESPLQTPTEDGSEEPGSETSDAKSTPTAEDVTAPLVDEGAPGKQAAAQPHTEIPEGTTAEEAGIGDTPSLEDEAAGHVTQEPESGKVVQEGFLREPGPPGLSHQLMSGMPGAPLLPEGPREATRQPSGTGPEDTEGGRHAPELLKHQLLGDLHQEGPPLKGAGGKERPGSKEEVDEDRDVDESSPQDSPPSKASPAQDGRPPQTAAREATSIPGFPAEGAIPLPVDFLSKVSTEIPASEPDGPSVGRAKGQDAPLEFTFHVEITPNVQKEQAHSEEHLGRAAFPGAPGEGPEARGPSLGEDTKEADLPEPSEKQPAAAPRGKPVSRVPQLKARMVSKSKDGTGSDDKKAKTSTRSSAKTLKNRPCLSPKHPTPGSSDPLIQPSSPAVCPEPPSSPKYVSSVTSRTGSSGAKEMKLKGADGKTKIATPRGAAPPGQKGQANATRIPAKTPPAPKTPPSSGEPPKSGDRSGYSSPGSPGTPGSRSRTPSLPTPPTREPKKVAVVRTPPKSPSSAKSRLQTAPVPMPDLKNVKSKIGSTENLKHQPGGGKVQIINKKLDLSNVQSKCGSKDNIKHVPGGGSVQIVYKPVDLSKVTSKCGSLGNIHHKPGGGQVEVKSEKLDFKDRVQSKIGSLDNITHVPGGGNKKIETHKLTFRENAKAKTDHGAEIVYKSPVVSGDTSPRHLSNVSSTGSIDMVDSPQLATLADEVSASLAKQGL
#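 Assay mix: 1 uM His-tagged tau, 30 uM sodium octadecylsulfate, thioflavine S dye in HEPES/NaCl/DTT buffer. Compound is added prior to the inducer. Fluorescence after 15 h at 37 C.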
# HBB splice mod: alters splicing of the hemoglobin beta chain | Potency, µM (series often up to 46.1 µM), for inactives: at the highest dose activation, hits mostly activators | HBB splicing reporter cell assay, activation; EGFP reporter with mutant IVS2-654 intron; response scale: normalised to 500 nM splice-correcting PNA | 65,000 compounds, 0.06% hits | AID 925; note: potency is the fitted concentration of half-maximal effect; 0% is about no effect
#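 HeLa cells stably expressing EGFP interrupted by mutant beta-globin intron 2 (IVS2-654), 500/well in 2% FCS. Treated with compound for 2 days at 37C. Splicing correction scored as total well GFP intensity (488 nm excitation, 500-520 nm emission); 500 nM antisense PNA served as control.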
# ERK AVP inh: vasopressin-driven ERK pathway inhibition; HEK293-V1b, vasopressin-stimulated pERK AlphaScreen; Potency, µM (series often up to 57.5 µM), inactives show at the highest dose activity, negative = inhibition, hits mostly inhibitors; 72,000 compounds, 0.99% hits; note: potency is the fitted concentration of half-maximal effect; % is set by controls: 0 for no effect and ±100 for the full control effect; nearly all actives have a fitted effect of over 55% in size
#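 Overnight-seeded V1b-HEK293 cells in 1% FBS got compound, then vasopressin (25 nM final, 5 min, 37C), then lysis buffer. AlphaScreen detection of phospho-ERK; activity normalized to basal and full-stimulation controls.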
# Starred values were filed as active, the others as inactive; ? = inconclusive; · = not tested or not shown; [ ] = another dose, or the depositor's remark. An excerpt weighted towards active compounds, which were near 3% of everything screened. Unless noted, calls come from the whole dose curve; as a rule, active = well fitted curve in the direction sought with a large enough effect; inconclusive = small, poorly fitted or top-dose-only effect, or another doubt; inactive = no such curve, though single readings can be large; an effect the other way counts as inactive or inconclusive.
SMILES,UbGFP stabilizer,Epigenetic mod,Hsp90 Hop PPI,Tau fil binding,HBB splice mod,ERK AVP inh
O=C(Cc1ccccc1)N1CCC(c2nc(-c3ccc(F)cc3)no2)CC1,-2%,1%,4%,10%,·,20µM*
CCNc1ncc2nc(-c3ccccc3)c(=O)n(Cc3cccc(OC)c3)c2n1,4%,-3%[9.22 µM],-4%,42%,2%,0%
Cc1c(C(N)=O)sc(N)c1C(=O)OC(C)C,-5%,5%,-5%,12%,-1%,-13%
CCCc1cc(C(N)=O)c(NC(=O)c2cc(C)on2)s1,7%,2%,-6%,32µM*,1%,-7%
CCOC(=O)C1CCN(CC(=O)Nc2c(C(=O)OC)[nH]c3ccccc23)CC1,2%,?,1%,-1%,-1%[1.84 µM],-32%
O=C(O)CCn1cnc2c(=S)nc[nH]c21,-9%[9.17 µM],-2%[9.22 µM],-2%[11 µM],-14%[11.4 µM],4%[9.22 µM],-10%[11.5 µM]
O=c1c(-c2cc(F)cc(F)c2)nc2cncnc2n1Cc1ccccc1Cl,9%,0%[9.22 µM],-11%,?,2%,?
COc1cccc2c1[C@H](CO)N1[C@H](C#N)[C@@H]3C[C@H](C(=O)O)[C@@H]([C@@H]1C2)N3C,-11%[9.17 µM],-2%[9.22 µM],-2%[11 µM],-1%[11.4 µM],1%[9.22 µM],-2%[11.5 µM]
OC[C@@H](O)CNc1ncnc2ccccc12,0%[9.17 µM],7%[9.22 µM],2%[11 µM],5%[11.4 µM],0%[9.22 µM],-6%[11.5 µM]
O=C1c2c(O)ccc([N+](=O)[O-])c2C(=O)c2c([N+](=O)[O-])ccc(O)c21,·,·,?,0.2µM*,-1%,-9%
O=C(CCCN1CCC(O)(c2cccc(C(F)(F)F)c2)CC1)c1ccc(F)cc1,0%,-1%,-5%,-7%,0%,17%
Cc1ccc(NC(=O)c2cc(-c3cccc(O)c3)on2)cc1C,-14%,-2%,-7%,168%,0%,32µM*
CC(C)C(=O)N1CCN(c2ccc(NC(=O)c3ccc(Br)o3)cc2)CC1,-3%,3%,-3%,-8%,-1%,-22%
CN(C)CC(=O)c1ccc(-c2ccccc2)cc1,-3%,-2%,-5%,25µM*,-3%,4%
CCCNC(=O)OC[C@@H]1O[C@H](CCO/N=C(\C)CCN2CCCCc3nc(C)c(C)cc32)C=C[C@@H]1Oc1ccc(OC)cc1,·,·,·,·,-1%[9.22 µM],6%[11.5 µM]
O=C(O)CC[C@]1(C(=O)O)CCC(=O)c2ccccc21,-2%[9.17 µM],0%[9.22 µM],-3%[11 µM],-3%[11.4 µM],0%[9.22 µM],20%[11.5 µM]
CC1N(C)c2cc(NC(=O)c3ccco3)ccc2C1(C)C (stereo unspecified),2%,0%,-12%,20µM*,1%,-21%
C[C@@]12C(=O)OC(=O)[C@@]1(C)[C@@H]1CC[C@@H]2O1,3%,2%,-15%,32µM*,·,1%
CCC(C)n1cnc2c(c1=O)c1nc3ccccc3nc1n2Cc1ccc2c(c1)OCO2 (stereo unspecified),·,-2%,3%,3.2µM*,-2%[0.369 µM],1%
CCCN=Cc1sc2ccc(OCC)cc2c1O,-6%,3%,-9%,16µM*,0%[9.22 µM],-25%
Oc1c(C=Nc2cccnc2)sc2ccccc12,·,0%[20.6 µM],·,·,·,·
CCCC(=O)c1cc2cc(Cl)ccc2oc1=O,3%,0%,?,148%,-2%,22%

# Compound activity from PubChem BioAssay.
